Only some compounds are listed: those with a hit (about 7.3% of all), similar ones and a draw of the others.
SMN2 splice up – enhancers of SMN2 splice variant expression | HEK293 SMN2-luciferase splicing reporter, luminescence, 30-36 h | 210,000 tested, 2.8% active | Potency, µM (doses to about 46.1 µM), for inactives: at the top dose activity change, positive = activation, most hits filed as activators; further: % of control where 0% means no effect; nearly all actives have a fitted effect of over 55% in size
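HEK293 cells carry an SMN2 […]–luciferase reporter in which exon 7 inclusion puts luciferase in frame. Cells were plated 10-12 h before compound addition, then incubated 30-36 h at 37C. ONE-Glo luminescence was read; sodium butyrate at 4.5 mM final served as control.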
NPC1 promoter act – activators of NPC1 promoter. Huh7 NPC1 promoter luciferase reporter, 24 h. Potency, µM (doses to about 9.22 µM), for inactives: at the top dose activation, usual class: activators. 320,000 tested, 2.4% active. AID 485313; further: % of control where 0% means no effect; nearly all actives have a fitted effect of over 60% in size
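NPC1 promoter–luciferase Huh7 cells; 24 h compound; luminescence.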
FLuc modulator – inhibits or activates purified firefly luciferase, miR-21 counter-screen; purified FLuc, Km substrates, luminescence inhibition; Potency, µM (doses to about 57.5 µM), without a hit: top-dose activity change, negative = inhibition, actives largely listed as inhibitors; 360,000 tested, 6.9% active; AID 588342;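 further: plate controls were vehicle for no effect and reference inhibitor for full effect; nearly all actives have a fitted effect of over 55% in size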
Target sequence (P08659 whole entry, looked up): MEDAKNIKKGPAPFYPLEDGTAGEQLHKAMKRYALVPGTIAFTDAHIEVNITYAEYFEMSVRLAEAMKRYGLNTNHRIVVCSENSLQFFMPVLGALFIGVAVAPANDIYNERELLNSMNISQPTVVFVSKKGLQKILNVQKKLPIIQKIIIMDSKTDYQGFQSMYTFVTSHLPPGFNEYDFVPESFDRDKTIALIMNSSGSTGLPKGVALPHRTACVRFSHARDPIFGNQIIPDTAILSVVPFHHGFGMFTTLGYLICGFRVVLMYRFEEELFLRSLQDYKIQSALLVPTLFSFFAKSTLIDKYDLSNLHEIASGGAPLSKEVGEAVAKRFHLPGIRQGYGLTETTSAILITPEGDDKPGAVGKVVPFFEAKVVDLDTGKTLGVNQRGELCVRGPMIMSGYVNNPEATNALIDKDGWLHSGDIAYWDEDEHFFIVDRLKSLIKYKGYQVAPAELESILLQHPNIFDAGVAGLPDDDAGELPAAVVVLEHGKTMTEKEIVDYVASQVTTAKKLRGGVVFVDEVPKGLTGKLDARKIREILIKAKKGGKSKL
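Biochemical qHTS of compounds, final roughly 60 µM downward over six points, against 10 nM purified firefly luciferase using Km concentrations of substrates (10 uM D-luciferin, 10 uM ATP) in Tris acetate pH 7.5 buffer; luminescence output.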
KinaseGlo FLuc – counter-screen: inhibitors of Kinase-Glo firefly luciferase. Kinase-Glo luciferase, ATP luminescence, 8 min. Potency, µM (highest dose often 38.3 µM), for inactives: at the top dose activity change, negative = inhibition, usual class: inhibitors. 200,000 tested, 0.28% active; further: on the % scale 0 is the no-effect control and ±100 the full control effect; nearly all actives have a fitted effect of over 60% in size
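Recombinant Kinase-Glo luciferase, 10 uM ATP (linear range), luciferin; imidazole pH 7.2 / KCl / MgCl2 / Tween / BSA buffer; 8 min RT; luminescence.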
Rab9 promoter act – Rab9 promoter activation | Huh7 Rab9 promoter-luciferase reporter, luminescence, 24 h | Potency, µM (highest dose often 9.22 µM), for the others: top-dose activation, negative = inhibition, usual class: activators | 320,000 tested, 2.8% active | AID 485297; further: % of control where 0% means no effect; nearly all actives have a fitted effect of over 60% in size
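Stable Rab9-luc Huh7, 1500 cells/well, 2 h settle; cmpd in DMSO, 24 h, 37 °C/5% CO2; luciferase reagent 10 min RT; luminescence.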
Starred values were filed as active, the others as inactive; ? = inconclusive; . = no result given; [ ] = remark or other dose. The call rests on the fitted dose curve; in most records, active means well fitted curve in the direction sought with a large enough effect; inconclusive means small, poorly fitted or top-dose-only effect, or another doubt; inactive means no such curve, though single readings can be large; an effect the other way counts as inactive or inconclusive. Potency means the concentration at half of the fitted maximal effect.

SMILES	SMN2 splice up	NPC1 promoter act	FLuc modulator	KinaseGlo FLuc	Rab9 promoter act
COc1ccc(NC(=O)COC(=O)C2CCC2)cc1Cl	.	1%	0%	.	-3%
CC(C)C[C@@H](CSc1ccc(Br)cc1)N1CCN(C)CCC1=O	.	3.5µM*	19µM*	.	?
O=C(O)c1nn(-c2ccccc2)nc1-c1nn(-c2ccccc2)nc1C(=O)O	0%	-2%	21µM*	-5%	0%
Cc1cc(NC(=O)c2ccccc2F)ccc1-c1nc2ccccc2s1	.	.	0.67µM*	.	.
O=C(Nc1ccc2c(c1)OCCO2)c1cccnc1	?	?	?	-10%	4µM*
CNCCCCc1cnc(C)c2[nH]c3ccccc3c12	-42%	.	.	0%	.
COc1ccc(/C=N/Nc2nc(N3CCCC3)nc(N3CCCC3)n2)c(OC)c1OC	-3%	-2%	-4%	-1%	3%
COc1cccc(-n2c(-c3ccco3)nc3c(cnn3-c3ccccc3C)c2=O)c1	?	.	-2%	.	.
COc1ccccc1C1=NC(c2ccc(F)cc2)N=C1C (stereo not given)	23%	20%	?	5%	?
Clc1ccc(Cl)c(Cl)c1Cl	-3%	.	.	.	.
Oc1ccc(/C=N/NC(=S)Nc2cccnc2)c(O)c1O	.	-3%	19µM*	.	-3%
CCCOc1ccc(-c2nc3ccc(Br)cc3c(=O)o2)cc1	1%	.	?	.	.
Cc1ccc(C(=O)Nc2nc(=O)n(C(=O)C3CC3)s2)cc1	19%	1%	19µM*	4%	-6%
CCOc1ccccc1C1N=C(N)Nc2nc3ccccc3n21 (stereo not given)	13%	.	-2%	.	.
COc1ccc(-c2cc(C(=O)NCCc3ccccc3)c3c(-c4ccccc4)[nH]nc3n2)cc1	.	.	0%	.	.
COc1ccc(OC)c(CCNC(=O)c2nc(-c3ccc(Cl)cc3)n3c2CCCCC3)c1	.	.	-6%	.	.
CCc1ccccc1Nc1nc(N)nc(COC(=O)c2cccn2C)n1	?	?	-29%	-5%	?
CC1=C(c2ccc(C(C)C)cc2)S(=O)(=O)N=C1N1CCC(C(=O)NCCc2ccco2)CC1	.	.	-7%	.	.
COc1ccc(C(=O)COC(=O)CCN2C(=O)C3C4CCC(C4)C3C2=O)cc1 (stereo not given)	-31%	0%	?	1%	-3%
COc1ccc(-c2cc3ccc(O)c(CN4CCC(C)CC4)c3oc2=O)cc1OC	.	.	-1%	.	.
CCOc1ccc(C(=O)NCC(=O)OCC(=O)Nc2nnc(-c3ccccc3)o2)cc1	.	1%	13µM*	.	3%
Cc1ccc(/C=C/C(=O)NC(=S)N2CCN(c3ccc(F)cc3)CC2)cc1	.	-5%	2%	.	0%
CC1=NC(=O)C(N=Nc2ccccc2)N1c1ccccc1 (stereo not given)	16µM*	12%	?	2%	3.5µM*
COc1cccc(NC(=O)Nc2ccncc2)c1	.	-1%	?	-6%	18%
CC(C)C(=O)Nc1cccc(C(=O)Nc2nnc(C(C)(C)C)s2)c1	-6%	1%	13µM*	-3%	11%
SMILES	SMN2 splice up	NPC1 promoter act	FLuc modulator	KinaseGlo FLuc	Rab9 promoter act
COc1cccc2cc(C(=O)Nc3ccccc3C)/c(=N/O)oc12	.	?	6.7µM*	.	17%[1.84 µM]
C/C(=N\Nc1nncc2ccccc12)c1ccc(OCC(=O)N(C)C)cc1	.	27%	12µM*	.	?
CC1CCc2nc(NC(=O)Nc3ccc4c(c3)OCO4)sc2C1 (stereo not given)	.	3.2µM*	1.3µM*	.	2.5µM*
c1ccc(Nc2ncnc3sccc23)cc1	.	1%	?	.	-1%
COc1ccc(-c2cc(C(=O)N3CCN(c4ccccc4)CC3)c3ccccc3n2)cc1	13%	-22%	2.7µM*	-6%	-9%
COc1ccc(OCC(=O)Nc2nonc2NC(=O)COc2ccc(OC)cc2)cc1	14%	1%	1.9µM*	1%	2%
CC(C)CCCC(C)C1CCC2C3CC=C4CC(O)CCC4(C)C3CCC12C (stereo not given)	.	.	.	-2%	.
COc1ccc(-c2noc(-c3cc(Cl)ccc3Cl)n2)cc1OC	-7%	16%	5%	4%	11%
c1ccc(C2=NNC(c3ccccn3)=NN2)nc1	.	3.5µM*	3.4µM*	.	0.71µM*

Screening results (PubChem)
